According to PubChem BioAssay (NCATS):
“And” between values parts separate entries of the source, which are not always exact repeats. Equal entries are not always repeated. Results filed as inconclusive are left out. A call without a number means that no potency is given here. The source holds several records for some structures; these can differ, active in one and inactive in another. The source made the active and inactive calls. Unless noted, calls follow the shape of the dose curve; as a rule, active = well fitted curve in the direction sought with a large enough effect; inconclusive = small, poorly fitted or top-dose-only effect, or another doubt; inactive = no such curve, though single readings can be large; an effect the other way counts as inactive or inconclusive.

Legend:
[1] = target: Peroxisome proliferator-activated receptor alpha (Homo sapiens) (UniProt Q07869); experiment: qHTS assay for small molecule agonists of the peroxisome proliferator-activated receptor alpha (PPARalpha) signaling pathway (AID 651778); details: PathHunter PPARalpha complementation, chemiluminescence, 6 h; stronger effect = higher value
In short: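 Cells plated at 2,000/well and held overnight at 37 C, 5% CO2, then compound added by pin tool for 6 hr; after PathHunter detection reagent and 60 min at room temperature, chemiluminescence from enzyme complementation was read.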

[2] = qHTS for compounds that reverse cellular toxicity of Amyloid beta (A-beta) peptide in yeast: LOPAC Validation Assay (AID 720559); details: yeast expressing A-beta; series mostly up to 46.1 µM
In short: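 Here, A-beta-toxic yeast grow with test compounds at 30 C for 48 hr before optical density at 600 nm is recorded; data are normalized against DMSO and the FeCl3-clioquinol control.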

[3] = qHTS assay for small molecule agonists of the antioxidant response element (ARE) signaling pathway measured by Nrf2-dependant transcriptional activity (AID 720636; active = well fitted curve in the direction sought with a large enough effect in the repeat runs; an effect the other way counts as inactive or inconclusive;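 also: HepG2 cells with an ARE-driven luciferase reporter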); details: ARE-luc HepG2, Nrf2 luciferase reporter, 16 h; series mostly up to 92.4 µM
In short: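 Reporter gene assay, HepG2 ARE-luc: 16 hr compound, 37 C, 5% CO2; read-out luciferase luminescence.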

[4] = target: T1, Hexokinase-4 (Homo sapiens) + Glucokinase regulatory protein (Homo sapiens) (UniProt P35557+Q14397); experiment: qHTS assay for inhibitors of recombinant human GCK-GKRP interaction: Diaphorase-coupled assay (AID 743205); details: G6PDH/diaphorase resorufin fluorescence; series mostly up to 57.5 µM
In short: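 Signal derives from resorufin generated by diaphorase, linked to GCK turnover of glucose (5 mM) and ATP (0.4 mM). Enzyme complex was added after a 20-minute compound preincubation and monitored for 30 minutes.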

[5] = target: T1, Hexokinase-4 (Homo sapiens) + Glucokinase regulatory protein (Homo sapiens); experiment: qHTS assay for inhibitors of recombinant human GCK-GKRP interaction: ADP-Glo assay (AID 743206); details: ADP-Glo luminescence, 60 min, 0% = vehicle-only wells with enzyme present; series mostly up to 76.9 µM
In short: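 GST-GCK and FLAG-GKRP (15 nM each in the dispensed mix, with 2 uM S6P) react with 0.4 mM ATP and 5 mM glucose (final) in Hepes pH 7.6 for 60 min at room temperature. ADP is measured by ADP-Glo luminescence.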

[6] = target: T1, Hexokinase-4 (Homo sapiens) + Glucokinase regulatory protein (Homo sapiens); experiment: qHTS assay for inhibitors of recombinant human GCK-GKRP interaction: HTRF assay (AID 743207); details: recombinant GCK-GKRP HTRF binding, 60 min, with sorbitol-6-phosphate; series mostly up to 57.5 µM
In short: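 Titration screening format: recombinant GST-GCK and FLAG-GKRP at 5 nM, S6P at 2 uM, labelled anti-tag antibodies, 60 min at RT, dual-wavelength HTRF readout.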

[7] = qHTS assay for cell viability of HEK293 cells (AID 743288); details: ATP luminescence (CellTiter-Glo), 18 h, stronger effect = lower value; also: nearly all actives have a fitted effect of over 50% in size
In short: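 Luminescent ATP quantitation served as the viability read-out. Cells (parental HEK293, 2,000/well) received compounds after at least 5 h at 37 C and were exposed for 18 h before a 30 min room-temperature reagent step.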

[8] = qHTS assay for cell viability of the p53RE-bla HCT-116 cell line (AID 743292); details: p53RE-bla HCT-116 viability, ATP luminescence, 16 h; series mostly up to 95 µM; also: nearly all actives have a fitted effect of over 55% in size
In short: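 Readout: CellTiter-Glo luminescence after 30 min RT. Treatment: compounds in DMSO, 16 h, 37 C. Cells: CellSensor p53RE-bla HCT-116, 4,000/well, preincubated 5 h.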

[9] = qHTS for Activators of Parkin Expression: LOPAC Validation Assay (NLuc Reporter) (AID 720572); details: Parkin promoter NanoLuc reporter cells, luminescence; series mostly up to 46.1 µM
In short: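 Neuronal line stably carrying a FLuc/NLuc coincidence reporter under the Parkin promoter, seeded 24 h, then dosed in 7-point series for 24 h at 37 C. NLuc luminescence read after FLuc; normalized to DMSO and positive control (100%).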

[10] = qHTS assay for small molecule antagonists of the retinoid-related orphan receptor gamma (ROR-gamma) signaling pathway - cell viability counter screen (AID 720652; active = well fitted curve in the direction sought with a large enough effect in the repeat runs; an effect the other way counts as inactive or inconclusive;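 also: compound exposure lasted 16 hr before ATP read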); details: RORgamma reporter cell line viability counter screen; series mostly up to 92.2 µM
In short: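 Luminescence from CellTiter-Glo after 30 min at room temperature reported cellular ATP as the cytotoxicity measure. Cells were the CHO reporter line with doxycycline-induced ROR-gamma expression, exposed to compound for 16 hr at 37 C.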

[11] = qHTS Assay for Identifying Gametocytocidal Compounds (AID 743244); also: potency is read from the fitted curve at half-maximal effect;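 as to max response: actives lower the fluorescent signal which means gametocytes are killed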; details: P. falciparum 3D7 stage III-V gametocytes, alamarBlue, 72 h; max response: stronger effect = lower value
In short: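 In this qHTS viability screen, late-stage 3D7 gametocytes are incubated with compound for 72 h, then with alamarBlue for 24 h; reduced resorufin fluorescence marks killing.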

[12] = target: Tyrosine-protein kinase Yes (Homo sapiens) (UniProt P07947); experiment: qHTS for small molecule inhibitors of Yes1 kinase: Primary Screen (AID 686947); details: Yes1 kinase biochemical qHTS inhibition; series mostly up to 76.9 µM; also: nearly all actives have a fitted effect of over 60% in size
In short: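 Yes1 (4 nM) preincubated 20 min with compound, then 60 min room-temperature reaction with 0.1 mM ATP and 0.3 mg/mL poly(E4Y) in pH 7.5 Tris, 10 mM MgCl2. ADP measured by ADP-Glo luminescence, normalised to enzyme/no-enzyme controls.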

[13] = qHTS for small molecule inhibitors of Yes1 kinase: Counter Assay (AID 686950); details: series mostly up to 76.9 µM;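 also: no kinase present so only ADP-Glo detection of a fixed ADP amount is tested; luminescence from ADP-Glo reporting ADP in a fixed ATP and ADP mixture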
In short: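 Enzyme-free ADP-Glo interference check: compounds were preincubated 20 min in buffer, then an ATP/ADP mix (0.08 mM ATP, 0.02 mM ADP final) was added for 60 min at room temperature before two-step ADP-Glo luminescence detection.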

[14] = qHTS profiling for inhibitors of Plasmodium falciparum (3D7) proliferation (AID 743322);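 also: infected erythrocytes exposed to compound for 72 h before lysis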; details: P. falciparum 3D7 proliferation; at 28.7 µM (top of the series) unless noted
In short: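 Erythrocytes infected with P. falciparum (0.3% parasitemia, 2.5% hematocrit) incubated with compounds 72 h at 37 C, 5% CO2. Lysis with saponin/Triton buffer containing SYBR Green I, overnight at room temperature in the dark; DNA fluorescence (485/535 nm) normalised to 0.29 uM artemisinin and DMSO.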

[15] = qHTS profiling for inhibitors of Plasmodium falciparum (DD2) proliferation (AID 743323; call rule not given here); details: lower = more inhibition; at 28.7 µM (top of the series) unless noted
In short: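 SYBR Green fluorescence (ex 485, em 535 nm) of lysed cultures gives parasite DNA content; wells normalized to artemisinin (0.29 uM) and DMSO controls. Infected red cells: 0.3% parasitemia, 2.5% hematocrit, 72 h, 37 C.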

[16] = qHTS profiling for inhibitors of Plasmodium falciparum (HB3) proliferation (AID 743324); details: Plasmodium falciparum HB3 blood-stage proliferation; at 28.7 µM (top of the series) unless noted
In short: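 P. falciparum HB3 grown in erythrocytes (0.3% parasitemia, 2.5% hematocrit final) with compound for 72 h at 37 C, 5% CO2. Parasite DNA detected by SYBR Green after saponin/triton lysis overnight; normalized to 0.29 uM artemisinin and DMSO.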

[17] = qHTS for Activators of Parkin Expression: LOPAC Validation Assay (FLuc Reporter) (AID 720573); details: Cell line, PRKN promoter firefly luciferase reporter, vehicle wells = 0, positive control = 100%; series mostly up to 46.1 µM
In short: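 Readout is FLuc luminescence from neuronal reporter cells (Parkin promoter, FLuc plus NLuc) after 24 h compound exposure in dose response. Values normalized to neutral DMSO and positive-control compounds.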

T1 sequence (P35557 whole entry, looked up): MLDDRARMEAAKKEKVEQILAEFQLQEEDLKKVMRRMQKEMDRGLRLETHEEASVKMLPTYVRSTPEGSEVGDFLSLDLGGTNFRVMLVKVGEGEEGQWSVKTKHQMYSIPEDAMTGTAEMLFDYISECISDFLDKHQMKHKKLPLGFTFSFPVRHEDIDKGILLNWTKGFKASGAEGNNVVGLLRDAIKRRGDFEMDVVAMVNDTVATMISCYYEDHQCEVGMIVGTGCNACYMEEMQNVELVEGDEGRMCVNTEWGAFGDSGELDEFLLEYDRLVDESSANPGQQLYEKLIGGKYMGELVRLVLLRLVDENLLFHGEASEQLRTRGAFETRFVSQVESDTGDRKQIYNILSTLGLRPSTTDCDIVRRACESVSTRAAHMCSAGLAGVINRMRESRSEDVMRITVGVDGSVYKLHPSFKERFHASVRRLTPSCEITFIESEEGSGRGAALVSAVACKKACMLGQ
T1 sequence (Q14397 whole entry, looked up): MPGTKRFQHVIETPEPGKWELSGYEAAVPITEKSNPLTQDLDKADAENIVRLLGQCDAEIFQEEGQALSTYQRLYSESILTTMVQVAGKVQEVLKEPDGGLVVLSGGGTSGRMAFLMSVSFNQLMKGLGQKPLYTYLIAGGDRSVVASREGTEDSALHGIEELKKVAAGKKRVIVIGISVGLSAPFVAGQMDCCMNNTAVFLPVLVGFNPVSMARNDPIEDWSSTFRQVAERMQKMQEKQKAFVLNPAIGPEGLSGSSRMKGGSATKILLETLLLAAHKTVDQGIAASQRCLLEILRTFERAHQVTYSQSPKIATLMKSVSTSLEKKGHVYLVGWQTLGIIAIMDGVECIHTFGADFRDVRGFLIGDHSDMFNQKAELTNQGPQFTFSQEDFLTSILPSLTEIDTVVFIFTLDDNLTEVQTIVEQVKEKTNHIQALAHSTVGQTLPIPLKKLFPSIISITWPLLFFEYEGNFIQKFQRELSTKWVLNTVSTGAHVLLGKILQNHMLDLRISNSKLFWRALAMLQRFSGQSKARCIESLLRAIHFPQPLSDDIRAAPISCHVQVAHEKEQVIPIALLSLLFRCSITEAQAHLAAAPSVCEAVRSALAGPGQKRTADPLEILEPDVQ
Tyrosine-protein kinase Yes (Homo sapiens), sequence (P07947 whole entry, looked up): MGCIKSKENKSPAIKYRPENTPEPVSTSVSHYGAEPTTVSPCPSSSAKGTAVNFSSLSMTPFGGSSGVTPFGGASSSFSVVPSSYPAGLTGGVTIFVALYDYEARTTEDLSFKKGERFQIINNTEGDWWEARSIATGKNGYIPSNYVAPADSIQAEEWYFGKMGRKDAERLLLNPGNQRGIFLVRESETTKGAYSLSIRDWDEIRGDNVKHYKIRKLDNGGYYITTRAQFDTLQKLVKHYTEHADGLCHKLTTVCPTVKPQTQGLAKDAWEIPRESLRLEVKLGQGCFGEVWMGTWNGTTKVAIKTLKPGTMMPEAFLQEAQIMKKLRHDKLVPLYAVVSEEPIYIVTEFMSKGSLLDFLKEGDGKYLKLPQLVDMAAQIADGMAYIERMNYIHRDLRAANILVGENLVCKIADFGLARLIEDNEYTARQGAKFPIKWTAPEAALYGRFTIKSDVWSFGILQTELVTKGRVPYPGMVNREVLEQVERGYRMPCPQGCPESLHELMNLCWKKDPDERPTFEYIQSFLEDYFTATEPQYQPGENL
Peroxisome proliferator-activated receptor alpha (Homo sapiens), sequence (Q07869 whole entry, looked up): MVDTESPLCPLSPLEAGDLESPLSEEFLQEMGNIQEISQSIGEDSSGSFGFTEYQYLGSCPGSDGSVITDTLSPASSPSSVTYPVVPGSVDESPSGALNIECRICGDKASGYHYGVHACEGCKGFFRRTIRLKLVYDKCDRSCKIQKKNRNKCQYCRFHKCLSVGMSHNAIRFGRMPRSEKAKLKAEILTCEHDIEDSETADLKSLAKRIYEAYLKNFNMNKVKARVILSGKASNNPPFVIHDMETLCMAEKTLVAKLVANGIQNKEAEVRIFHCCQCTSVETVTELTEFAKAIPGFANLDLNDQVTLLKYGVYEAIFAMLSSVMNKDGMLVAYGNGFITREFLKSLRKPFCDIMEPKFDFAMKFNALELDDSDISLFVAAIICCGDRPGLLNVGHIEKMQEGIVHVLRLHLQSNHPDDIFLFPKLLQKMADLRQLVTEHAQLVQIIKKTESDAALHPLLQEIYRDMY

COc1ccc(Cl)cc1C(=O)NCCc1ccc(S(=O)(=O)NC(=O)NC2CCCCC2)cc1
max response [1]: 0.201% (inactive)
outcome [2]: inactive
outcome [3]: inactive
outcome [4]: inactive
outcome [5]: inactive
outcome [6]: inactive
max response [7]: -4.82% (inactive)
Potency [8]: inactive

CC1=C(/C=C/C(C)=C/C=C/C(C)=C/C(=O)O)C(C)(C)CCC1
max response [1]: -0.0468% (inactive) and 3.03% (inactive)
outcome [2]: inactive
Potency [9]: inactive
outcome [4]: inactive
outcome [5]: inactive
outcome [6]: inactive
max response [7]: -2.27% (inactive) and -2.67% (inactive)
Potency [8]: inactive

NCCNCCNCCNCCN
max response [1]: -1.59% (inactive) and -2.29% (inactive)
outcome [3]: inactive
Potency [10]: inactive
max response [11]: -2.7% (inactive)
max response [7]: -15.2% (inactive) and 3.69% (inactive)
Potency [8]: inactive

COC(=O)C1=C(C)NC(C)=C(C(=O)OC)C1c1ccccc1[N+](=O)[O-]
max response [1]: -2.24% (inactive)
outcome [2]: inactive
outcome [4]: inactive
outcome [5]: inactive
outcome [6]: inactive

CCCCOC(=O)c1ccc(O)cc1
max response [1]: -8.78% (inactive) and 4.43% (inactive)
Potency [10]: inactive
max response [11]: 0.124% (inactive)
max response [7]: -12.8% (inactive) and -6.18% (inactive)
Potency [8]: inactive

CNCCCC1c2ccccc2C=Cc2ccccc21
outcome [2]: inactive
Potency [9]: inactive
outcome [4]: inactive
outcome [5]: inactive
outcome [6]: inactive

CCOC(=O)c1ccc(O)cc1
max response [1]: -1.04% (inactive)
max response [11]: 10.3% (inactive)
max response [7]: -3.62% (inactive)
Potency [8]: inactive

CCCn1cnc2c1c(=O)n(CCCCC(C)=O)c(=O)n2C
outcome [2]: inactive
Potency [9]: inactive
outcome [4]: inactive
outcome [5]: inactive
outcome [6]: inactive
max response [11]: -8.62% (inactive) and 26.7% (inactive)

CCN(CC)CCCC(C)Nc1c2ccc(Cl)cc2nc2ccc(OC)cc12 (centres undefined)
outcome [2]: inactive
Potency [9]: inactive
outcome [4]: inactive
outcome [5]: inactive
outcome [6]: inactive
Potency [11]: 3.16 µM (active) and 1 µM (active)

O=C1N=C(O)CN1/N=C/c1ccc(-c2ccc([N+](=O)[O-])cc2)o1
outcome [2]: inactive
Potency [9]: inactive
outcome [4]: inactive
outcome [5]: inactive
outcome [6]: inactive

CC(CN(C)C)CN1c2ccccc2CCc2ccccc21 (centres undefined)
outcome [2]: inactive
Potency [9]: inactive
outcome [4]: inactive
outcome [5]: inactive
outcome [6]: inactive
max response [11]: 4.34% (inactive)

Oc1cn2c(n1)Nc1ccc(Cl)c(Cl)c1C2
outcome [12]: inactive
outcome [13]: inactive
max response [11]: 2.25% (inactive) and 14.5% (inactive)

CC1=C(CC(=O)O)c2cc(F)ccc2/C1=C\c1ccc(S(C)=O)cc1 (centres undefined)
outcome [2]: inactive
Potency [9]: inactive
outcome [4]: inactive
outcome [5]: inactive
outcome [6]: inactive

CSc1ccc2c(c1)N(CCC1CCCCN1C)c1ccccc1S2 (centres undefined)
outcome [2]: inactive
Potency [9]: inactive
outcome [4]: inactive
outcome [5]: inactive
outcome [6]: inactive
Potency [11]: 2.51 µM (active)

O=C1Nc2ccc(Cl)cc2[C@@](C#CC2CC2)(C(F)(F)F)O1
outcome [12]: inactive
outcome [13]: inactive
max response [11]: -21.2% (inactive)
remaining parasite growth % (stronger effect = lower value) [14]: 6.68% [at 57.5 µM]
activity, percent of control [15]: 22.7% [at 57.5 µM]
remaining proliferation (% of control), lower = more inhibition [16]: 11.8% [at 57.5 µM]

CN(C)CCCN1c2ccccc2CCc2ccccc21
outcome [2]: inactive
Potency [9]: inactive
outcome [3]: inactive
Potency [8]: inactive

C=Cc1c(C)c2cc3[nH]c(cc4nc(cc5nc(cc1[nH]2)C(C)=C5CCC(=O)O)C(CCC(=O)O)=C4C)c(C)c3C=C
outcome [2]: inactive
Potency [9]: inactive
outcome [4]: inactive
outcome [5]: inactive
outcome [6]: inactive

CC(C(O)c1ccc(O)cc1)N1CCC(Cc2ccccc2)CC1 (centres undefined)
outcome [2]: inactive
Potency [9]: inactive
outcome [17]: inactive
outcome [4]: inactive
outcome [5]: inactive
outcome [6]: inactive
Potency [11]: 2.82 µM (active)

CC(C)C(=O)c1c(C(C)C)nn2ccccc12
outcome [2]: inactive
Potency [9]: inactive
outcome [4]: inactive
outcome [5]: inactive
outcome [6]: inactive
max response [11]: -11.3% (inactive) and 12.6% (inactive)

CNCCC(Oc1ccc(C(F)(F)F)cc1)c1ccccc1 (centres undefined)
outcome [2]: inactive
Potency [9]: inactive
outcome [4]: inactive
outcome [5]: inactive
outcome [6]: inactive

CCN(CC)CCNC(=O)c1c(C)[nH]c(/C=C2\C(=O)Nc3ccc(F)cc32)c1C
outcome [13]: inactive

OCCN1CCN(CCCN2c3ccccc3Sc3ccc(Cl)cc32)CC1
outcome [2]: inactive
Potency [9]: inactive
outcome [4]: inactive
outcome [5]: inactive
outcome [6]: inactive

CC[C@H]1CN2CCc3cc(OC)c(OC)cc3[C@@H]2C[C@@H]1C[C@H]1NCCc2cc(OC)c(OC)cc21
outcome [2]: inactive
Potency [9]: inactive
outcome [4]: inactive
outcome [5]: inactive
outcome [6]: inactive

CC(=O)O[C@@]12CO[C@@H]1C[C@H](O)[C@@]1(C)C(=O)[C@H](O)C3=C(C)[C@@H](OC(=O)[C@H](O)[C@@H](NC(=O)OC(C)(C)C)c4ccccc4)C[C@@](O)([C@@H](OC(=O)c4ccccc4)[C@H]21)C3(C)C
outcome [12]: inactive
outcome [13]: inactive
Potency [11]: 18.7 µM (active)
max response [11]: -16.9% (inactive)
remaining parasite growth % (stronger effect = lower value) [14]: 7.64% and -0.123%
activity, percent of control [15]: 14.2% and 11.9%
remaining proliferation (% of control), lower = more inhibition [16]: 0.549% and 1.1%
